Structures are written as SMILES. Out of some 220,000 compounds screened, about 1,500 (0.68%) were called active. This is one part of a sample in which actives are shown more often than they occur.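 The calls were made as follows: active = Hck-Nef kinase inhibition above about 50% (limit read from the data); inactive = inhibition below that limit.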

Chain of Tyrosine-protein kinase HCK (Homo sapiens) (P08631 whole entry, looked up): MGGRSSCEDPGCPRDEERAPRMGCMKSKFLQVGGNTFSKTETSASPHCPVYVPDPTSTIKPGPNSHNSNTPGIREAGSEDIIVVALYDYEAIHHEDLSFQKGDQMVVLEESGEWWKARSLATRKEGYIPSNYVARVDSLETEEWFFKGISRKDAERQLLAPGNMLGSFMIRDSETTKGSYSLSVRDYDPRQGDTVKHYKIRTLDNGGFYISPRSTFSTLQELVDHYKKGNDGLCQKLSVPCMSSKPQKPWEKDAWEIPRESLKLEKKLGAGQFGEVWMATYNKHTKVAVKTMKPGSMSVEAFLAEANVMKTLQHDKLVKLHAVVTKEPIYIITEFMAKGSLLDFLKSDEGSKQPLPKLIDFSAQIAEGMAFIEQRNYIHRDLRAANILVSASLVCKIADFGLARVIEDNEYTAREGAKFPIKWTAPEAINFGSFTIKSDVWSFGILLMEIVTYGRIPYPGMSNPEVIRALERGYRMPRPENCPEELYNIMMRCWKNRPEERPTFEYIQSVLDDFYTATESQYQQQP

The assay addresses Tyrosine-protein kinase HCK (Homo sapiens) (UniProt P08631). The assay can be described thus: Hck:Nef complex kinase activity blockers – biochemical, Z-Lyte FRET, 384-well, Hck-YEEI, primary screen (AID 463187).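 Also: 0% = DMSO with Hck plus Nef and 100% = Hck alone without Nef.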 The settings on record: Recombinant Hck-YEEI plus Nef, Z-Lyte FRET kinase assay; at 20 µM; stronger effect = higher value.
A word on the inhibition: it is the change of the read-out against control, counted positive when it falls. Regarding `Cc1cc(/C=N/Nc2ccc([N+](=O)[O-])cn2)c(C)n1-c1cccc(C(=O)O)c1`, the inhibition was 58.6% (active).

Consider `CN(C(=O)COC(=O)c1cc(-c2ccco2)nc2ccccc12)C1CCS(=O)(=O)C1` (configuration not stated), for which the inhibition was 65.3% (active). Regarding `Cc1ccc(-n2c(C)cc(/C=N/Nc3ccc([N+](=O)[O-])cn3)c2C)c(C)c1`, the inhibition is 0.189% (inactive). The figure for `CC1=NN(/C(=N\c2nnc(C)s2)Nc2ccccc2)[C@H](c2ccc(C)cc2)S1` is -3.06% (inactive); for `O=C(CCSCCc1ccccn1)Nc1nccs1` it is 7.74% (inactive). As for `C=CCSc1nc(Cc2ccc(Cl)cc2)nc2ccccc12`, the inhibition was -0.392% (inactive). With `COC(=O)CCCC1=CC2=CC(=O)C(C)(OC(=O)c3cccs3)C(=O)C2=CN1CC(C)C` (configuration not stated), the inhibition was 23.4% (inactive).

In the case of `O=C(Nc1ccncc1)c1cc(-c2ccccn2)nc2ccc(Br)cc12`, the inhibition is 81.4% (active). As to `Cc1cc(C)nc(NNC2=CC(=O)CC(C)(C)C2)n1`, the inhibition was 22.8% (inactive). Regarding `CCOc1ccc(CCNC(=O)C2=C(C)C(=O)OC23CCC(C)CC3)cc1OCC` (configuration not stated), the inhibition is 25.3% (inactive). As for `COc1cc(OC)cc(C(=O)NCC(=O)OCc2csc(-c3ccccc3)n2)c1`, the inhibition was 3.87% (inactive). Consider `O=C1c2ccccc2S(=O)(=O)N1CC(O)Cn1c2ccccc2c2ccccc21` (configuration not stated), for which the inhibition was 0.294% (inactive). Take `CCN(CC)CCn1c(N)c(S(=O)(=O)c2ccccc2)c2nc3ccccc3nc21`: the inhibition is 11.1% (inactive). The figure for `O=C(CN1C(=O)/C(=C\c2ccccc2F)SC1=S)Nc1nc2ccccc2s1` is 4.36% (inactive); for `O=C(N/N=C/c1ccco1)c1ccc(NC(=O)C2CC2)cc1` it is 1.97% (inactive). Turning to `COCc1cc(C)nc2sc(C(=O)NC3CCCCC3)c(N)c12`, the inhibition was 1.3% (inactive). As for `Cc1cc(C)c2c(n1)nn1c(-n3ccnc3)cc(C)nc21`, the inhibition was 5.47% (inactive).

Turning to `O=C(O)C1C2C=CC(O2)C1C(=O)NCCc1cccc(Cl)c1` (configuration not stated), the inhibition is 15.6% (inactive). Regarding `O=C(O)/C=C/c1cn(Cc2ccccc2)nc1-c1cccs1`, the inhibition was -1.06% (inactive).

Turning to `N#Cc1c(-c2cccs2)nc(SCC(=O)c2ccc(Br)cc2)[nH]c1=O`, the inhibition is 72.7% (active). As for `CC1=CC(C)(C)NC(=S)N1c1ccccc1`, the inhibition was -1.08% (inactive). Take `C=CCn1c(N)c(S(=O)(=O)c2cccs2)c2nc3ccccc3nc21`: the inhibition was 21.6% (inactive). For the molecule `Cc1cc(/C=C2/C(=N)N3C(=NC2=O)SN=C3S(C)(=O)=O)c(C)n1-c1ccccc1`, the inhibition is 0.408% (inactive). Turning to `CCCCn1c(N)c(N(CC)C(=O)/C=C/c2ccco2)c(=O)[nH]c1=O`, the inhibition is -7.95% (inactive). The figure for `Cc1nn(Cc2ccc(C(=O)N3N=C(C(F)F)CC3(O)C(F)F)cc2)c(C)c1[N+](=O)[O-]` (configuration not stated) is -2.69% (inactive). Regarding `Cc1ccc(C)c(NC(=S)NCC(c2cccnc2)N2CCOCC2)c1` (configuration not stated), the inhibition is 0.595% (inactive).

With `CCC(O)C1CCN(Cc2cn(-c3ccc(OC)cc3)nc2-c2cccc(F)c2)CC1` (configuration not stated), the inhibition was -11.2% (inactive).

For `CCOC(=O)c1cc2n(c1N)-c1ccccc1C2=O`, the inhibition was -1.56% (inactive).

Take `CO/N=C(\N)c1ccc([N+](=O)[O-])cc1`: the inhibition is 3.14% (inactive). As to `COc1ccc(CCn2c(=N)c(C(=O)NCc3ccco3)cc3c(=O)n4cccc(C)c4nc32)cc1`, the inhibition was 7.77% (inactive). On to `O=C1c2ccccc2NC(c2ccccc2O)N1NS(=O)(=O)c1ccccc1` (configuration not stated), for which the inhibition was 24.7% (inactive). With `CCC(C)(C)NC(=O)CN(Cc1cccs1)C(=O)CNS(=O)(=O)c1ccc(F)cc1`, the inhibition was 15.6% (inactive). On to `Cc1ccc2nc(-c3ccccn3)cc(C(=O)Nc3ccc4c(c3)OCO4)c2c1`, for which the inhibition was -2.84% (inactive).

`Cc1cccn2c(=O)c3cc(C#N)c(=O)n(CCCN4CCOCC4)c3nc12`: the inhibition is 178% (active). `Clc1ccc2c(c1)C1=C(C(c3ccncc3)O2)C(c2ccc(Br)cc2)n2ncnc2N1` (configuration not stated): the inhibition is 83.6% (active). On to `O=C(CCCCCNC(=O)c1ccccc1)N/N=C/c1ccccc1`, for which the inhibition was 9.24% (inactive). Regarding `Cc1ccc(-n2ncc3c(=O)n(-c4ccc(C)c(C)c4)c(-c4ccco4)nc32)cc1`, the inhibition is -0.384% (inactive). The figure for `N#C/C(=C/c1ccc(N2CCOCC2)o1)C(=O)N1CCOCC1` is 1.17% (inactive); for `Cc1ncc(CC(=O)n2cc(C(=O)c3cc(Cl)ccc3O)cn2)s1` it is 78.7% (active). On to `C/C=C(\C)C(=O)N1CC2(CC(c3cccc(NC(=O)CCCCC)c3)=NO2)C[C@@H]1C(N)=O` (some centres not stated), for which the inhibition is 35.8% (inactive).

For `CC1CN(S(=O)(=O)c2ccccc2)C(C)CN1S(=O)(=O)c1ccccc1` (configuration not stated), the inhibition was 2.18% (inactive).

With `Cc1nc2ccccc2n1CC(=O)N/N=C/c1cccnc1`, the inhibition is 24.3% (inactive). Next, `CC(C)n1cnc2c(Nc3cccc(Cl)c3)nc(N(CCO)CCCO)nc21`: 112% (active); `COc1ccc(NC(=O)c2oc3ccc(S(=O)(=O)N4CCOCC4)cc3c2C)cc1`: -8.31% (inactive). As for `OCc1nc(CO)n(Cc2ccccc2)n1`, the inhibition was 0.365% (inactive). As to `O=C(COc1ccc([N+](=O)[O-])cc1)Nc1ccc(N2CCCC2)cc1`, the inhibition was 1.04% (inactive). On to `COc1ccc(N2CCN(c3ccc([N+](=O)[O-])cc3Cl)CC2)cc1`, for which the inhibition was 9.48% (inactive).

For `O=C1/C(=C/c2cccs2)CCC1C1CCCC1` (configuration not stated), the inhibition is 26% (inactive).

For the molecule `CC(C)n1c(-c2cccs2)nc2ccccc21`, the inhibition was 10.6% (inactive). The figure for `CCC1=NN2C(=N)/C(=C/c3cc(C)n(-c4ccccc4)c3C)C(=O)N=C2S1` is 15.3% (inactive). Next, `O=S(=O)(Cc1ccccc1)c1nc2ccccc2n1Cc1ccccn1`: 5.67% (inactive); `Cc1ccc(-c2cc(C(=O)NCc3cn(C)nc3C)c3cc(Br)ccc3n2)cc1`: 50.4% (active). Consider `CC(=O)Nc1ccc(/C(C)=N/NC(=O)CN(c2ccccc2Br)S(C)(=O)=O)cc1`, for which the inhibition is 3.92% (inactive). As for `N=c1ccn(CC(=O)NC(N)=O)c2ccccc12`, the inhibition was 0.937% (inactive). Turning to `CCS(=O)(=O)C1=NSC2=NC(=O)/C(=C\c3cc(C)n(-c4cccc(OC)c4)c3C)C(=N)N21`, the inhibition is 55.1% (active).

Consider `CCOc1cc(C2C(C(=O)OC)=CN(C3CCCC3)C=C2C(=O)OC)cc(Br)c1O`, for which the inhibition was 1.91% (inactive).

As for `COC(=O)C1=C(C)Nc2ncnn2C1c1cccnc1` (configuration not stated), the inhibition was 0.821% (inactive).

Turning to `CCCN(CCC)c1ccc(C(O)c2nnc(-c3ccccc3)o2)cc1` (configuration not stated), the inhibition is -0.222% (inactive). Regarding `CC(=O)Nc1ccc(Nc2c3ccccc3nc3ccccc23)cc1`, the inhibition was 12.8% (inactive).

Take `COc1cccc(C(=O)c2cc3ccc(O)cc3oc2=O)c1`: the inhibition is 63.1% (active). In the case of `COC/C=C/C1=CC2=CC(=O)C(C)(OC(=O)CCC(=O)OC)C(=O)C2=CO1` (configuration not stated), the inhibition was 51.9% (active).

Consider `Cc1cc(=O)[nH]c(S)c1C#N`, for which the inhibition was -0.332% (inactive).

The values are drawn from PubChem BioAssay AID463187 (University of Pittsburgh Molecular Library Screening Center, 2010).
